Results: PubChem BioAssay (NCATS)

Assay: Cell Proliferation Assay against the TMD8 Cell Line (AID 651645);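 also: cells exposed to compound for 48 h before reading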
Settings: TMD8 DLBCL cell line proliferation/viability; at 46.1 µM (top of the series)
Procedure, shortened: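 Cell viability of the ABC DLBCL line TMD8 is measured by CellTiter-Glo luminescence following a 48-hour incubation with compound. Percent activity uses DMSO as 100% and 9.2 uM bortezomib (final) as 0%.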
`COc1cc2c(cc1OC)[C@@H]1C(=O)c3ccc4c(c3O[C@@H]1CO2)C=CC(C)(C)O4` showed a viability (% of control) of 2.43%.
In the case of `COc1cc(C)c(Sc2cnc(NC(=O)c3ccc(CNC(C)C(C)(C)C)cc3)s2)cc1C(=O)N1CCN(C(C)=O)CC1` (centres undefined), the viability (% of control) was 18.7%.
Molecule `N#Cc1ccc(COC[C@H]2O[C@@H](n3c(NCc4ccc(Cl)c(Cl)c4)nc4c(N)ncnc43)[C@@H](O)[C@@H]2O)cc1` has a viability (% of control) of 1.09%.
In the case of `Cn1c(Nc2ccc(C(F)(F)F)cc2)nc2cc(Oc3ccnc(-c4ncc(C(F)(F)F)[nH]4)c3)ccc21`, the viability (% of control) was 15.6%.
